# Results: ChEMBL document CHEMBL4513216, “Probing the Open Global Health Chemical Diversity Library for Multistage-Active Starting Points for Next-Generation Antimalarials” (ACS Infect Dis, 2020)
# Screen size: about 69,000 compounds; about 8,600 (12%) showed an effect of 50% or more. The sample as a whole holds a higher share of strong results than the screen did.
# Test system: Plasmodium berghei
# Experiment: Screen against P. berghei liver stage (PbLuc), transformed with Luciferase, at 10uM
# Type: functional, HepG2
# Settings: tested at 10 uM
row,Structure (SMILES),INHIBITION
1,CC(C)Cc1ncc2c(n1)CN(c1nc3ccccc3cc1CO)C2,33.9%
2,Cn1ncc(-c2cc(-c3cccc(O)c3)nc(N)c2C#N)c1C1CC1,80%
3,Cc1nnc(CCNC2CCN(c3ncnc4c(C)csc34)CC2)s1,61.8%
4,Cc1n[nH]c(C2CN(C(=O)CCc3ccco3)CCO2)n1 (configuration not stated),-29.2%
5,CCN(CC1CCOC1)C(=O)NCc1nnc2n1CCC2 (configuration not stated),42%
6,CCN(Cc1nc2c(cnn2C)c(=O)[nH]1)Cc1ccccc1Cl,-29.8%
7,CCC(CNC(=O)Cc1cc(C)on1)Oc1cccc(F)c1 (configuration not stated),54.5%
8,Cc1noc(C)c1CN1CC[C@H]2OCC[C@@H](C(=O)NCC3CC3)[C@H]2C1,54.7%
9,O=C(NCC1(COc2cnccn2)C[C@@H](O)[C@@H](O)C1)C1CC1 (some centres not stated),18.2%
10,CCOCCCNS(=O)(=O)c1ccc2c(c1)NC(=O)C(C)O2 (configuration not stated),2.55%
11,COCCN1C(=O)C[C@H]2[C@H]1CCN2Cc1cccc(C#N)c1,33.5%
12,COc1ccccc1N1CC(NC(=O)Cn2cc(C)nn2)CC1=O (configuration not stated),-71.7%
13,CO[C@H]1CCN(Cc2c(C)noc2C)[C@@H]2CN(Cc3ccncc3)C[C@H]12,12.6%
14,Cc1noc(C)c1CC(=O)N1CCCN(Cc2cscn2)CC1,57.4%
15,CCOCCN1CCN(CC(O)c2ccc(F)cc2)CC1 (configuration not stated),37.9%
16,Clc1ccc2cccnc2c1CNC1CCc2ncnn2C1 (configuration not stated),-92.9%
17,CC1CCN(Cc2ccccc2CNC(=O)C2CNC(=O)N2)CC1 (configuration not stated),13.8%
18,O=C(c1cccnc1SCc1ccccc1)N1CC[C@@H](O)C1,-34%
19,O=C([C@@H]1C[C@@H]2CCN(CCc3ccccc3)C[C@H]2O1)N1CCCC1,50%
20,O=C(CCn1cncn1)N1CCCC(CO)(CCCc2ccccc2)C1 (configuration not stated),72.3%
21,COCCN1CC(O)CN(C(=O)c2cccc(C(F)(F)F)c2)CC1=O (configuration not stated),13.1%
22,CCn1cc(CN2CCCN(C(=O)c3ccc(C)o3)CC2)cn1,31.3%

row,Structure (SMILES),INHIBITION
1,Cc1nc(NC(=O)c2ccc(-n3ncc(C#N)c3N)cc2)sc1C,50.3%
2,Cc1ncc2c(n1)CN(Cc1nc(C)c(C)o1)CC2,38%
3,Cc1nnc([C@@]23CCO[C@@H]2CCN(S(=O)(=O)c2ccccc2)C3)o1,61.1%
4,Cc1c[nH]c(CN2CCCCC2CCc2cccc(O)c2)c(C)c1=O (configuration not stated),39.9%
5,Cc1ccc(N2C[C@@H]3CN(C(=O)NC4CCCC4)C[C@]3(C(=O)O)C2)nn1,56.6%
6,Cc1noc(C)c1CN1Cc2ccnn2CC(C(=O)NCC2CC2)C1 (configuration not stated),85.8%
7,Cn1nc(C2CCN(CC(=O)NC3CC3)CC2)n(-c2ccccc2)c1=O,-21.3%
8,CCOCC1CN(C(=O)Cc2ccccn2)Cc2cn(CC)nc21 (configuration not stated),31.4%
9,Cn1nc2c(cc1=O)CN(Cc1nc(-c3ccoc3)no1)CC2,-7.16%
10,Cc1nn(C)c(C)c1C1CCCN1Cc1nnc(C2CC2)n1C (configuration not stated),50.5%
11,COc1cccc(C(=O)NC(CC(=O)O)c2cccs2)c1OC (configuration not stated),-7.31%
12,CN(C)[C@H]1CCCCN(C(=O)c2cccc(N3CCS(=O)(=O)CC3)c2)C1,30.9%
13,O=C(c1c[nH]nn1)N1CCN(C(c2ccccc2)C(F)(F)F)CC1 (configuration not stated),-10.9%
14,CCN1CCOCC12CCN(C(=O)Cc1cccs1)CC2,23.3%
15,CN(Cc1cccnc1)C1CC2(CCN(Cc3ccccn3)CC2)C1,50.9%
16,COc1ccc(OC)c(C(O)CN2CCN(C3CCCC3)CC2)c1 (configuration not stated),-113%
17,CCN(CC)C(=O)[C@@H]1C[C@@H](NC(=O)c2ccn(C(C)(C)C)c2)CN1C,51.3%
18,CN(C)S(=O)(=O)N1CCC2(COCc3cnc(NCC4CC4)nc32)C1 (configuration not stated),62.8%
19,O=C(c1cnccn1)N1C[C@@H](OCc2ccncc2)[C@@H]2OCCC[C@@H]21,33%
20,CCCc1cc(C(=O)Nc2nc(SC)ns2)n(C)n1,-106.9%
21,COCCOc1ccnc(-c2noc([C@@H]3CCCN3CC3CC3)n2)c1,18.4%
22,Cc1csc(N2CCCN(C(=O)c3c(C)noc3C)CC2)n1,-19.6%

row,Structure (SMILES),INHIBITION
1,CC(C)N1C(=O)CN(CCOCCO)CC1(C)C,23.1%
2,CN(C)CCO[C@@H]1CC[C@H]2[C@H]1OCCN2C(=O)COc1ccccc1,22.2%
3,Cc1ccc(N2CCCN(CC3CC3)C(C(C)C)C2)nn1 (configuration not stated),23%
4,O=C(c1ccoc1)N1CCC2(CC1)C(=O)Nc1ccccc12,25.4%
5,CC(O)CN1CCN(C(=O)c2ccc(N3CCCC3)nn2)CC1 (configuration not stated),-43.5%
6,O=C(CC1CCN(CCc2ccccc2)CC1)N1CCCOCC1,33.2%
7,O=C(c1cn(CC(=O)N2CCCCC2)c2ccccc12)C1CC1,13.94%
8,CC(C)(C)c1nc(C(C)(C)NC(=O)C2CC(=O)N(CC3CC3)C2)no1 (configuration not stated),-17.6%
9,Cc1nnc2n1CCN(C(C)c1nnc(-c3cccs3)o1)C2 (configuration not stated),13.5%
10,CCN(C)Cc1n[nH]c(=O)n1-c1ccc(C)c(C)c1,46.7%
11,Cc1nc(COC[C@H]2CCC[C@@]23CN(C(C)C)CCO3)cs1,12.4%
12,CCn1nc(C)c2nnn(CC(=O)Nc3cccc(F)c3)c(=O)c21,15.9%
13,COCc1cn(CC2CCN(Cc3c(C)[nH]c4ccccc34)CC2)nn1,15.8%
14,CCc1cnc(N2CC[C@H]3[C@H]2CC(=O)N3c2cccnc2)nc1,-34.7%
15,CC(C)N1CCC2(CCN(C(=O)c3cccnc3)CC2)C1,15.4%
16,Cc1ccnc(NC(=O)c2cnc(C3CCCNC3)cn2)c1 (configuration not stated),37.35%
17,Cc1cnn(CC2CN(Cc3nc(C)no3)CCO2)c1 (configuration not stated),4.71%
18,CNC(=O)c1ccc(OC)c(NCc2ncc(-c3cccs3)o2)c1,61.1%
19,CCC(=O)N1C[C@@H]2CCN(c3cnccn3)C[C@@H]2C1,-18.4%
20,CN(C(=O)c1cccc(C#N)c1)c1nnc(C2CCOC2)s1 (configuration not stated),24.45%
21,Cc1ccc(S(=O)(=O)N2CCN(CCC(N)=O)CC2)s1,38.8%
22,Cc1nc(-c2ccsc2)ccc1C(=O)NCC(C)N1CCOCC1 (configuration not stated),-24.275%

row,Structure (SMILES),INHIBITION
1,Cc1cccc(CSc2ncc(Cl)c(C(=O)O)n2)c1,12.1%
2,COc1ccc(C(=O)N2CCCC(CNS(C)(=O)=O)C2)cc1F (configuration not stated),11.6%
3,CCc1cc(N(C)Cc2nonc2C)nc(N(C)C)n1,31.7%
4,c1csc(CN2CC3(CCN(Cc4ccsc4)C3)C2)n1,0.542%
5,O=C1CC[C@H]2[C@H](CCN2C(=O)C2CCOCC2)N1Cc1ccncc1,7.11%
6,CC(C)c1n[nH]c(C2CN(CCCS(C)(=O)=O)CCO2)n1 (configuration not stated),0.914%
7,CCOCC1CN(Cc2ccc3c(c2)OCO3)Cc2ncn(C)c21 (configuration not stated),23.3%
8,O=C(C[C@@H]1COC[C@H]2CN(C(=O)c3cccnc3)C[C@@H]12)N1CCCC1,-19.5%
9,c1ccc(CN2CCc3ncnc(C4CC4)c3CC2)cc1,0.164%
10,CNc1cc(N2CCCC2CNCc2csc(C)n2)ncn1 (configuration not stated),29.425%
11,Cc1cc(F)c(C(C(=O)O)N2CCN(Cc3ccccn3)CC2)cc1Cl (configuration not stated),66.6%
12,c1ccc(O[C@@H]2CC[C@H]3[C@H]2OCCN3CC2CCOCC2)nc1,56.1%
13,Cc1ccsc1C(=O)NCc1ccnc(N2CCN(C)CC2)c1,4.45%
14,Cc1cc(C(=O)NCc2ccccn2)no1,-1.88%
15,COCCN1CCc2cc(C(=O)NCC3CC3)c(NC(C)C)nc2CC1,51.6%
16,c1nc(NCC2(N3CCOCC3)CCSC2)c2sccc2n1 (configuration not stated),91.1%
17,COc1ccc(C(=O)n2nc(C)c(C)c2C)cc1,30.7%
18,O=C(c1c[nH]cn1)N1CCC(F)(F)C2(CCN(c3cccc(F)c3)C2)C1 (configuration not stated),21.7%
19,CC1CCCCN1CCNC(=O)c1ccn(-c2ccccc2)n1 (configuration not stated),7.12%
20,O=S(=O)(c1cc(F)ccc1F)N1CCCC1c1ccncc1 (configuration not stated),19.3%
21,CCc1c(C)nc2cc(C3CCN(Cc4cccc(F)c4)C3)nn2c1O (configuration not stated),77.3%
22,COc1ccc(S(=O)(=O)N2CCc3ccc(F)cc32)cc1C(=O)O,15.3%

row,Structure (SMILES),INHIBITION
1,CCn1nnnc1-c1cccc(NC(N)=O)c1,8.18%
2,Cn1ccnc1CNC(=O)c1cnc(C2CCNCC2)cn1,33%
3,COc1ccc(-n2nnnc2C(C)(C)Nc2ccc(C)cc2C)cc1,77.7%
4,Cc1ccc(N2CC[C@H]3O[C@H](C(=O)NCc4ccco4)CC[C@H]32)nn1,31.1%
5,COCCC(=O)N1CCCC1c1nc(O)cc(C(C)C)n1 (configuration not stated),23.2%
6,CCCNC(=O)CN1CCCC1c1nc(Cc2ccc(F)cc2)no1 (configuration not stated),47.4%
7,O=C(c1cc(-c2cccnc2)[nH]n1)N1CCCC(Cc2ccccn2)C1 (configuration not stated),-12.76%
8,COc1ccc(C(=O)N(C)Cc2nnc3ccccn23)c(OC)c1OC,-8.11%
9,O=C(O)c1ccn(COc2c(Cl)cccc2Cl)n1,0.207%
10,COc1ccc(Cl)cc1CC(=O)NS(=O)(=O)c1ccc(C(N)=O)cc1,-18%
11,O=C(c1ccccc1)N1CCO[C@@H]2CN(c3cnccn3)C[C@@H]2C1,37.9%
12,CC(=O)c1ccc(OCC(=O)NS(=O)(=O)c2cccnc2)cc1,35.9%
13,CC(=O)N1CCC(C(=O)N2CCCC(Cc3ccccn3)C2)CC1 (configuration not stated),-6.92%
14,COCCN1CCN(Cc2noc(C3CC3)n2)CC1C (configuration not stated),20.1%
15,CCN(CC)CCNC(=O)CCc1c(C)nn(-c2ccccc2Br)c1C,6.55%
16,Cc1cnn(CC2CCN(CC(O)c3ccccc3F)CC2)c1 (configuration not stated),-30.8%
17,O=C1CC[C@H]2[C@H](CCN2C(=O)C2CCCO2)N1Cc1ccncc1 (some centres not stated),8.69%
18,Cn1nc(C(=O)N2CCOCC2)c2c1CN(CC1CCC1)C2,53%
19,Cc1nn(C)cc1-c1nn2c(C(F)(F)F)nnc2s1,-15.2%
